Measurements: PubChem BioAssay (NCI)
The panel holds about 83,000 compounds, 20% with a hit somewhere; the sample as a whole holds those more often.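 In brief: 96-well plates, 48 h treatment, single concentration, percent growth endpoint.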 Activity calls are given as the source filed them. How the source made its calls: active means growth percent below 10; inactive means the rest.

Legend:
Test in all cases: NCI-60 one-dose screen, 48 h (100 = growth as untreated, 0 = no growth, -100 = all killed)
Settings in all cases: 10 µM unless noted
SR leukemia = tested on: SR leukemia
RPMI-8226 leukemia = tested on: RPMI-8226 leukemia
OVCAR-8 ovarian = tested on: OVCAR-8 ovarian
OVCAR-5 ovarian = tested on: OVCAR-5 ovarian
OVCAR-4 ovarian = tested on: OVCAR-4 ovarian
SK-OV-3 ovarian = tested on: SK-OV-3 ovarian
IGROV1 ovarian = tested on: IGROV1 ovarian
OVCAR-3 ovarian = tested on: OVCAR-3 ovarian
HS 578T breast = tested on: HS 578T breast
NCI/ADR-RES ovarian = tested on: NCI/ADR-RES ovarian
T-47D breast = tested on: T-47D breast
BT-549 breast = tested on: BT-549 breast
MDA-MB-435 melanoma = tested on: MDA-MB-435 melanoma
SW-620 colon = tested on: SW-620 colon
MCF7 breast = tested on: MCF7 breast
HCT-116 colon = tested on: HCT-116 colon
HCC-2998 colon = tested on: HCC-2998 colon
KM12 colon = tested on: KM12 colon

Measured: growth

Cc1ccc(Nc2nc(N)nc(CSCC(=O)NN)n2)cc1
inactive: SR leukemia 87% | RPMI-8226 leukemia 101% | OVCAR-8 ovarian 103% | OVCAR-5 ovarian 103% | OVCAR-4 ovarian 93.7% | SK-OV-3 ovarian 101% | IGROV1 ovarian 99.5% | OVCAR-3 ovarian 105% | HS 578T breast 90.9% | NCI/ADR-RES ovarian 104% | T-47D breast 102% | BT-549 breast 93.6% | MDA-MB-435 melanoma 94.3% | SW-620 colon 98.9% | MCF7 breast 94.3% | HCT-116 colon 103% | HCC-2998 colon 109% | KM12 colon 98.1%

COc1ccc2[nH]c(O)c(/C=c3/cc4c(c(-c5ccc(F)c(OC)c5)n3)=Nc3ccccc3-4)c2c1
inactive: OVCAR-8 ovarian 60.4% | OVCAR-5 ovarian 93.9% | SK-OV-3 ovarian 107% | IGROV1 ovarian 84.6% | HS 578T breast 84.7% | NCI/ADR-RES ovarian 32.7% | T-47D breast 89.6% | BT-549 breast 84.1% | KM12 colon 13.1%
active: SR leukemia 2.4% | RPMI-8226 leukemia -20.4% | OVCAR-4 ovarian 6.42% | OVCAR-3 ovarian -34.4% | MDA-MB-435 melanoma 6.77% | SW-620 colon -23.2% | MCF7 breast 1.29% | HCT-116 colon -91% | HCC-2998 colon -0.339%

CCOC(=O)c1c2ncccc2n2c(=O)n(-c3ccccc3C)nnc12
inactive: SR leukemia 60.4% | RPMI-8226 leukemia 158% | OVCAR-8 ovarian 99.1% | OVCAR-5 ovarian 101% | OVCAR-4 ovarian 90.2% | SK-OV-3 ovarian 80.7% | IGROV1 ovarian 63.9% | OVCAR-3 ovarian 135% | HS 578T breast 112% | NCI/ADR-RES ovarian 93.3% | T-47D breast 89.9% | BT-549 breast 104% | MDA-MB-435 melanoma 116% | SW-620 colon 117% | MCF7 breast 77.5% | HCT-116 colon 92.6% | HCC-2998 colon 106% | KM12 colon 119%

COc1ccc(-c2cc(-c3ccc(Nc4nc(Nc5ccc(Cl)cc5)nc(Nc5ccc(Cl)cc5)n4)cc3)nc(N)c2C#N)cc1
active: SR leukemia 5.37% | RPMI-8226 leukemia -23.5% | IGROV1 ovarian 6.53% | OVCAR-3 ovarian -15.5% | T-47D breast 3.86% | BT-549 breast -55.3% | MDA-MB-435 melanoma -1.59% | SW-620 colon -3.93% | HCC-2998 colon -8.77%
inactive: OVCAR-8 ovarian 39.8% | OVCAR-5 ovarian 37% | OVCAR-4 ovarian 14.6% | SK-OV-3 ovarian 104% | HS 578T breast 29.2% | NCI/ADR-RES ovarian 51% | MCF7 breast 32.4% | HCT-116 colon 20.2% | KM12 colon 27.7%

Cn1c(-c2c(N)n(Cc3ccc(C(F)(F)F)cc3)c3nc(C#N)c(C#N)nc23)nc2ccccc21
active: SR leukemia -35.5% | RPMI-8226 leukemia -42.3% | OVCAR-8 ovarian 7.05% | SK-OV-3 ovarian -4.02% | OVCAR-3 ovarian -8.62% | NCI/ADR-RES ovarian 6.65% | T-47D breast 4.18% | BT-549 breast 7.95% | SW-620 colon 6.57% | MCF7 breast 8.74% | HCT-116 colon -29% | KM12 colon 5.33%
inactive: OVCAR-5 ovarian 30% | OVCAR-4 ovarian 22.6% | IGROV1 ovarian 16.9% | HS 578T breast 12.4% | MDA-MB-435 melanoma 14.9% | HCC-2998 colon 14.7%

O=[N+]([O-])c1ccc(OCCO)cc1
inactive: SR leukemia 139% | RPMI-8226 leukemia 101% | OVCAR-8 ovarian 98.7% | OVCAR-5 ovarian 97.1% | OVCAR-4 ovarian 102% | SK-OV-3 ovarian 103% | IGROV1 ovarian 105% | OVCAR-3 ovarian 99.9% | HS 578T breast 99.5% | NCI/ADR-RES ovarian 97.8% | T-47D breast 101% | BT-549 breast 109% | MDA-MB-435 melanoma 105% | SW-620 colon 101% | MCF7 breast 94.3% | HCT-116 colon 103% | HCC-2998 colon 113% | KM12 colon 106%

C=CCn1c(C)nc2cc(Nc3nc(Cl)nc4ccccc34)ccc21
inactive: SR leukemia 94.7% | RPMI-8226 leukemia 75.2% | OVCAR-8 ovarian 93.8% | OVCAR-5 ovarian 99.8% | OVCAR-4 ovarian 91.2% | SK-OV-3 ovarian 122% | IGROV1 ovarian 116% | OVCAR-3 ovarian 102% | HS 578T breast 92.7% | NCI/ADR-RES ovarian 90.3% | T-47D breast 81.5% | BT-549 breast 94.8% | MDA-MB-435 melanoma 93.3% | SW-620 colon 102% | MCF7 breast 94.6% | HCT-116 colon 91.5% | HCC-2998 colon 101% | KM12 colon 95.2%

O=C(NCCCNc1cc(-c2cn(-c3ccccc3)nc2-c2cccc(O)c2)ccn1)c1cccc(O)c1
active: SR leukemia -9.11% | T-47D breast 8.13%
inactive: RPMI-8226 leukemia 45.2% | OVCAR-8 ovarian 40.9% | OVCAR-5 ovarian 107% | OVCAR-4 ovarian 67.8% | SK-OV-3 ovarian 69.3% | IGROV1 ovarian 84.5% | OVCAR-3 ovarian 58.3% | HS 578T breast 34.2% | NCI/ADR-RES ovarian 95% | BT-549 breast 37.5% | MDA-MB-435 melanoma 32.1% | SW-620 colon 51% | MCF7 breast 47.3% | HCT-116 colon 47.3% | HCC-2998 colon 64.8% | KM12 colon 45.3%

Nc1cc2c3c(cccc3c1)C(=O)N(CCN1CCCC1)C2=O
inactive: OVCAR-8 ovarian 34.4% | OVCAR-5 ovarian 65.6% | OVCAR-4 ovarian 49.2% | SK-OV-3 ovarian 36.9% | OVCAR-3 ovarian 49.9% | HS 578T breast 35.2% | NCI/ADR-RES ovarian 35.1% | T-47D breast 18% | BT-549 breast 74.7% | MDA-MB-435 melanoma 48.7% | SW-620 colon 20.3% | HCT-116 colon 17.4% | HCC-2998 colon 44.1% | KM12 colon 34.7%
active: SR leukemia -6.11% | RPMI-8226 leukemia 7.72% | IGROV1 ovarian 8.96% | MCF7 breast 6.93%

O=C(c1ccc(Nc2nccc(NCCCCNc3ccnc4cc(Cl)ccc34)n2)cc1)N1CCCCC1
active: SR leukemia -27.3% | RPMI-8226 leukemia 8.24% | T-47D breast -33.2% | MDA-MB-435 melanoma -67.6% | SW-620 colon 2.09% | MCF7 breast 4.09% | HCT-116 colon -18.6% | HCC-2998 colon -11.2%
inactive: OVCAR-8 ovarian 23% | OVCAR-5 ovarian 91.9% | OVCAR-4 ovarian 49% | SK-OV-3 ovarian 97.7% | IGROV1 ovarian 46.5% | OVCAR-3 ovarian 36.6% | HS 578T breast 65% | NCI/ADR-RES ovarian 89% | KM12 colon 54.2%

COc1ccc2c(c1)CCCN2c1c2ccccc2nc2ccccc12
active: OVCAR-3 ovarian -21.7% | NCI/ADR-RES ovarian 0.746% | MDA-MB-435 melanoma -17.9% | HCT-116 colon 6.8% | HCC-2998 colon -9.75% | KM12 colon 5.15%
inactive: SR leukemia 12.5% | RPMI-8226 leukemia 20.5% | OVCAR-8 ovarian 16.6% | OVCAR-5 ovarian 28.3% | OVCAR-4 ovarian 30.4% | SK-OV-3 ovarian 37.5% | IGROV1 ovarian 32.7% | HS 578T breast 10.4% | T-47D breast 51.1% | SW-620 colon 24.7% | MCF7 breast 20.8%

O=C1C=C[C@]2(C[C@@H](c3cccc(C(F)(F)F)c3)O[C@@H](c3cccc(C(F)(F)F)c3)O2)O1
inactive: OVCAR-8 ovarian 38.5% | OVCAR-5 ovarian 86.2% | OVCAR-4 ovarian 48.9% | SK-OV-3 ovarian 84.9% | IGROV1 ovarian 22.3% | NCI/ADR-RES ovarian 51.3% | HCC-2998 colon 18%
active: SR leukemia 9.17% | RPMI-8226 leukemia -2.8% | OVCAR-3 ovarian -33.1% | HS 578T breast -4.02% | T-47D breast -49.6% | SW-620 colon -48.1% | MCF7 breast -7.92% | HCT-116 colon -70.6% | KM12 colon 6.02%

N[C@@H](CCCCNCC(=O)O)C(=O)O
inactive: SR leukemia 99.3% | RPMI-8226 leukemia 116% | OVCAR-8 ovarian 105% | OVCAR-5 ovarian 102% | OVCAR-4 ovarian 101% | SK-OV-3 ovarian 103% | IGROV1 ovarian 108% | OVCAR-3 ovarian 114% | HS 578T breast 98.2% | NCI/ADR-RES ovarian 101% | T-47D breast 96.9% | SW-620 colon 101% | MCF7 breast 105% | HCT-116 colon 106% | HCC-2998 colon 103% | KM12 colon 101%

CCOc1ccccc1-c1cc(-c2cccs2)c(C#N)c(=O)[nH]1
inactive: SR leukemia 77.4% | RPMI-8226 leukemia 91.2% | OVCAR-8 ovarian 95% | OVCAR-5 ovarian 94.6% | OVCAR-4 ovarian 39.2% | SK-OV-3 ovarian 98.7% | IGROV1 ovarian 66.7% | OVCAR-3 ovarian 99.7% | HS 578T breast 76.6% | NCI/ADR-RES ovarian 76.7% | T-47D breast 26.7% | MDA-MB-435 melanoma 31.2% | SW-620 colon 80.9% | MCF7 breast 37.1% | HCC-2998 colon 92.2% | KM12 colon 83.9%

COC(=O)[C@H](CSC)N(C)C(=O)[C@@H]1CSSC[C@@H](NC(=O)c2nc3ccccc3cc2O)C(=O)NCC(=O)N1C
inactive: SR leukemia 28.6% | RPMI-8226 leukemia 85.2% | OVCAR-8 ovarian 90.2% | OVCAR-5 ovarian 128% | OVCAR-4 ovarian 103% | SK-OV-3 ovarian 91.6% | IGROV1 ovarian 95.8% | OVCAR-3 ovarian 58.2% | HS 578T breast 90.9% | NCI/ADR-RES ovarian 104% | T-47D breast 33.8% | BT-549 breast 111% | MDA-MB-435 melanoma 70% | SW-620 colon 74.2% | MCF7 breast 79.4% | HCT-116 colon 71.7% | KM12 colon 50.6%

CNC(=O)c1cc(Oc2ccc3nc(Nc4ccc(Cl)c(C(F)(F)F)c4)ccc3c2)ccn1
inactive: SR leukemia 30% | RPMI-8226 leukemia 53.8% | OVCAR-8 ovarian 58.4% | OVCAR-5 ovarian 91.8% | OVCAR-4 ovarian 56.3% | SK-OV-3 ovarian 93.3% | IGROV1 ovarian 83.8% | OVCAR-3 ovarian 61.5% | HS 578T breast 77.8% | NCI/ADR-RES ovarian 65.5% | T-47D breast 43.5% | BT-549 breast 83.1% | MDA-MB-435 melanoma 52.3% | SW-620 colon 104% | MCF7 breast 42.7% | HCC-2998 colon 65.5% | KM12 colon 52.7%

O=C(/C=C/c1ccco1)c1ccc(Nc2nc(Nc3ccc(F)cc3)nc(Nc3ccc(Cl)cc3)n2)cc1
active: SR leukemia 0.269%
inactive: RPMI-8226 leukemia 23.6% | OVCAR-8 ovarian 87.9% | OVCAR-5 ovarian 64.9% | OVCAR-4 ovarian 78.4% | SK-OV-3 ovarian 95.4% | IGROV1 ovarian 61.7% | OVCAR-3 ovarian 75% | HS 578T breast 81.5% | NCI/ADR-RES ovarian 67.3% | T-47D breast 46.6% | BT-549 breast 78.7% | SW-620 colon 84.4% | MCF7 breast 33.4% | HCT-116 colon 62.5% | HCC-2998 colon 54.8% | KM12 colon 65.2%
